# Screening data (PubChem)
# BL2 CD40 inh – CD40 pathway inhibition in BL2 cells; inhibition, % at 10 µM; AID 1053188; BL2 NF-kB luciferase reporter, CD40L-induced, 4 h; hit rate 0.94% among 83,000;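 active means mean inhibition of at least 50% with a set share of replicates also reaching that level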;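 further: 0% = neutral control wells and 100% = IKK inhibitor VII at 50 µM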
# * marks the source's active call; other numbers are inactive results; [ ] = dose if it differs, or a comment. The entries come from a sample that favours hits as a whole.
SMILES,BL2 CD40 inh
CCC1(C)Cc2ccccc2-c2[nH][nH]c(=O)c21 (stereo unspecified),-1
C[C@@H]1CN([C@@H](C)CO)C(=O)c2cc(NC(=O)Cc3cn(C)c4ccccc34)ccc2O[C@@H]1CN(C)Cc1ccc2c(c1)OCO2,5[25 µM]
COc1ccc(C(=O)N2C[C@@H]3[C@H](c4ccccc42)[C@H](CO)N3C(=O)NC(C)C)cc1,4[25 µM]
COC(=O)c1cc(-c2ccc(C)o2)nc2ccccc12,-37
Oc1c(C(Nc2ccccn2)c2ccccn2)ccc2cccnc12 (stereo unspecified),-6
N#C[C@@H]1[C@@H](c2ccc(C#Cc3ccccc3F)cc2)[C@@H](CO)N1C(=O)C1CC1,0
C[C@@H]1CN([C@@H](C)CO)C(=O)CCCn2nncc2CO[C@@H]1CN(C)C(=O)Nc1ccc2c(c1)OCO2,-11
N#C[C@H]1N[C@H](CO)[C@H]1c1ccc(C#CC2CCCC2)cc1,62*
O=C(Nc1ccc(Cl)cc1)N1C[C@H]2[C@@H](c3ccccc31)[C@H](CO)N2C(=O)c1cccnc1,-40
CCOC(=O)COc1ccc2nsnc2c1Cl,9
O=C(NCC(F)(F)F)[C@@H]1[C@@H](CO)[C@@H]2Cn3c(cccc3=O)[C@@H]2N1C(=O)c1ccccc1F,-8[25 µM]
COc1ccc2c3c(n(C)c2c1)[C@@H](CO)N(C(=O)C1CCOCC1)CC31CCN(C(=O)c2ccncc2)CC1,6[25 µM]
C[C@@H]1CN([C@@H](C)CO)C(=O)c2c(c3ccccc3n2C)-c2ccccc2CO[C@@H]1CN(C)Cc1ccc(O)cc1,-6
N#CCCN(Cc1cccnc1)C(=S)NC(=O)c1ccccc1,3
COc1cccc(NC(=O)N2[C@@H]3CNC[C@H]2C3c2ccc(-c3ccccc3)cc2)c1 (stereo partly specified),-19
O=C(O)c1cc(-c2ccccc2)nc2ccccc12,-4
C[C@H](CO)N1C[C@H](C)[C@H](CN(C)S(=O)(=O)c2ccc(F)cc2)OCCCC[C@H](C)Oc2ccc(N(C)C)cc2C1=O,-1[25 µM]
CC(=O)N(C)c1ccc(NC(=S)Nc2ccc(C(C)C)cc2)cc1,-14
N#C[C@@H]1[C@@H](c2ccc(C#CC3CCCC3)cc2)[C@H](CO)N1C(=O)Nc1ccc(F)cc1,21
CNC[C@@H]1OCCCC[C@@H](C)Oc2ccc(NC(=O)Nc3ccc(OC)cc3)cc2C(=O)N([C@H](C)CO)C[C@H]1C,-21[25 µM]
COc1ccccc1-c1ccc2n(c1=O)C[C@@H]1[C@@H](CO)[C@H](C(=O)N(C)C)[C@H]2N1C(=O)c1cccnc1,-6[25 µM]
O=C(C[C@@H]1C[C@H]2c3cc(NC(=O)CC4CC4)ccc3O[C@H]2[C@H](CO)O1)NCC1CC1,5[25 µM]
COc1ccc(CCNC(=O)c2cc3c(cc2Cl)N2CCCCCC2=NS3(=O)=O)cc1,10
CCC(=O)N1CCCCN2[C@@H](CO)[C@H](c3ccc(C#Cc4ccccc4)cc3)[C@@H]2C1,3[25 µM]
O=S(=O)(c1ccccc1)N1C[C@H]2[C@@H](c3ccccc31)[C@@H](CO)N2Cc1ccccn1,5[25 µM]
SMILES,BL2 CD40 inh
COc1ccc2oc(C(=O)NCCc3ccccc3)c(C)c2c1,58*
COc1ccc(S(=O)(=O)N(C)C[C@H]2OCc3ccccc3-c3c(n(C)c4ccccc34)C(=O)N([C@H](C)CO)C[C@H]2C)cc1,4
CCCSc1ncnc2sc(C)c(C)c12,8
C[C@H]1CN(C)C(=O)c2cc(N)ccc2O[C@@H]1CN(C)S(C)(=O)=O,-3
CC[C@H]1C/C=C\C[C@@H](c2ccc(OC)cc2OC)NC(=O)[C@H](C)CC(=O)N1,-7[25 µM]
N#C[C@@H]1[C@@H](c2ccccc2-c2cccc(F)c2)[C@H](CO)N1C(=O)CN1CCOCC1,-18[25 µM]
Cc1ccc(S(=O)(=O)CC#CCOC(=O)c2ccc([N+](=O)[O-])cc2)cc1,89*
COC(=O)c1ccccc1NC(=O)COC(=O)/C=C/c1cccs1,10
Cn1cc(/C=N/Nc2ccccc2)c2ccccc21,-3
COc1cc2c3nnc(-c4ccccc4)c-3cn(Cc3ccc(F)cc3)c2cc1OC,55*
COc1ccc(S(=O)(=O)N(C)C[C@@H]2Oc3ccc(NS(=O)(=O)c4c(C)noc4C)cc3C(=O)N([C@H](C)CO)C[C@@H]2C)cc1,-12[25 µM]
COc1cccc(Nc2nc(-c3ccc4c(c3)OCCO4)cs2)c1,-94
Cc1cnc(NC(=O)c2ccc(OCC3CCCO3)cc2)s1 (stereo unspecified),80*
N#Cc1ccc(-c2ccc(C3[C@@H]4CN(C(=O)C5CCC5)C[C@H]3N4)cc2)cc1 (stereo partly specified),44
COc1ccccc1N(C(C)=O)C1=C(Cl)C(=O)c2ccccc2C1=O,101*
N#C[C@H]1[C@@H](c2ccc(C#Cc3ccc(F)cc3)cc2)[C@H](CO)N1C(=O)C1CCC1,6[25 µM]
N#CC1(NC(=O)COC(=O)c2cc([N+](=O)[O-])ccc2N2CCOCC2)CCCCC1,-2
COc1ccccc1-c1ccc2c(c1)[C@H]1[C@H](CCN1C(=O)CN1CCOCC1)[C@H](CO)N2C,-7[25 µM]
CCCNC(=O)N1[C@@H](C#N)[C@H](c2ccc(-c3cccc(OC)c3)cc2)[C@@H]1CO,51*[25 µM]
c1ccc2sc(-c3ccc4c(c3)OCO4)nc2c1,53*
O=C(Nc1ccc(F)cc1)N1C[C@@H]2N[C@H](C1)C2c1ccc(/C=C/c2ccccc2)cc1 (stereo partly specified),25[25 µM]
COc1ccccc1S(=O)(=O)N1C[C@@H]2N[C@H](C1)C2c1ccc(-c2cccc(F)c2)cc1 (stereo partly specified),3[25 µM]
O=[N+]([O-])c1cccc2cnccc12,11
O=C1c2ccccc2S(=O)(=O)N1Cc1nc2ccccc2s1,70*
N#C[C@@H]1[C@H](c2ccc(C#Cc3ccccc3F)cc2)[C@@H](CO)N1C(=O)C1CCCC1,94*
SMILES,BL2 CD40 inh
COC(=O)c1ccc(CSc2nnnn2-c2ccccc2)o1,-9
COc1ccc(C2(CNS(=O)(=O)c3ccccc3)CCOCC2)cc1,1
CCCNC(=O)N1[C@H](C#N)[C@H](c2ccc(C3=CCCCC3)cc2)[C@@H]1CO,61*[25 µM]
CCN(CC(=O)Nc1ccc(NC(C)=O)cc1)C(=O)C1CCCC1,1
c1ccn2cc(-c3ccc4c(c3)OCCO4)nc2c1,67*
CCC(=O)NC[C@H]1N[C@H](CO)[C@@H]1c1ccc(-c2cccnc2)cc1,-1[25 µM]
CC(=O)Nc1ccc(NC(=O)C(C)OC(=O)c2c(NC(C)=O)sc(C)c2C)cc1 (stereo unspecified),6
C/C(=N/NC(=O)c1ccccn1)c1ccco1,18
Cc1cccc(S(=O)C(c2ccccc2)c2ccccc2)c1 (stereo unspecified),9
C[C@@H]1CN([C@@H](C)CO)C(=O)c2c(c3ccccc3n2C)-c2ccccc2CO[C@@H]1CN(C)S(=O)(=O)c1ccc([N+](=O)[O-])cc1,31[25 µM]
CCCNC(=O)C[C@H]1C[C@H]2c3cc(NC(=O)COC)ccc3O[C@H]2[C@@H](CO)O1,4[25 µM]
COC(=O)[C@H](C)NC(=O)Nc1ccc(S(N)(=O)=O)cc1,14
COc1ccc(NC(=O)Nc2ccc3c(c2)C(=O)N([C@@H](C)CO)C[C@@H](C)[C@H](CN(C)Cc2ccc(C(F)(F)F)cc2)OCCCC[C@@H](C)O3)cc1,7
COc1cn(-c2ccccc2)nc1C(=O)OCC(=O)Nc1ccc(C)c(C)c1,-8
OC1CC2CCC(C1)N2CCCN1c2ccccc2Sc2ccc(Cl)cc21 (stereo unspecified),54*
